Some compounds were tested as several samples or in several runs, with calls that do not always agree. Active and inactive are the calls of the source. How the source made its calls: active means hit-call score of the fitted dose curve at least 0.9, where 1 is the maximum; inactive means score below 0.9.
Each compound was assayed against Aryl hydrocarbon receptor (Homo sapiens) (UniProt P35869) (assay: ATG_Ahr_CIS: Attagene CIS-FACTORIAL HepG2 Assay for human Aryl Hydrocarbon Receptor (Ahr) (AID 2282930)). Settings: HepG2 AhR cis-factorial reporter transcription; actives raise or lower the signal.
Aryl hydrocarbon receptor (Homo sapiens), sequence (P35869 whole entry, looked up): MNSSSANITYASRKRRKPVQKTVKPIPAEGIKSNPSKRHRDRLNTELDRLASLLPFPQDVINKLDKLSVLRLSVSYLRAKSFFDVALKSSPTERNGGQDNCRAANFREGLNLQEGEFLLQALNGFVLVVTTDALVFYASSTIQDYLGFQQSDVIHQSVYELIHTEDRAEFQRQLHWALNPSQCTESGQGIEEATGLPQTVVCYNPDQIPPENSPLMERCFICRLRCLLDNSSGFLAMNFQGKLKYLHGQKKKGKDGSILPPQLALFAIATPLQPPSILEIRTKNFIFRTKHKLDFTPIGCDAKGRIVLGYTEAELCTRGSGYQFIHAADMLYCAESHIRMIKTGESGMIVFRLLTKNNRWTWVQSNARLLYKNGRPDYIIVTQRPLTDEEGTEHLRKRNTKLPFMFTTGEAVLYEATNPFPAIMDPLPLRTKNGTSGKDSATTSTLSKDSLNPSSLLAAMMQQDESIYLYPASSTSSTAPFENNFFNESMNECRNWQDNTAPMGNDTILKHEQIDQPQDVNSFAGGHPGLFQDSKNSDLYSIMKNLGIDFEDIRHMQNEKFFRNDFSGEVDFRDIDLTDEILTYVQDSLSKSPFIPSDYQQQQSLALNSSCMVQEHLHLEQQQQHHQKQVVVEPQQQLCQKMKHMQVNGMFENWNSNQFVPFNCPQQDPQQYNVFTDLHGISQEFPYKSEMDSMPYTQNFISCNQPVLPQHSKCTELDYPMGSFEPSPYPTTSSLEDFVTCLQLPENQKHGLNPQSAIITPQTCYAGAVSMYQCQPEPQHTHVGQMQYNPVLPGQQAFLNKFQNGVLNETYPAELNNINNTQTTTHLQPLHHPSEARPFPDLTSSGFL
Procedure: ATG_CIS is a cell-based, multiplexed-readout assay that uses HepG2, a human liver cell line, with measurements taken at 24 hours after chemical dosing in a 24-well plate.ATG_Ahr_CIS is one of 52 assay component(s) measured or calculated from the ATG_CIS assay. It is designed to make measurements of mRNA induction, a form of inducible reporter, as detected with fluorescence intensity signals by Reverse transcription polymerase chain reaction (RT-PCR) and Capillary electrophoresis technology.Data from the assay component ATG_Ahr_CIS was analyzed into 1 assay endpoint. This assay endpoint, ATG_Ahr_CIS, was analyzed with bidirectional fitting relative to DMSO as the negative control and baseline of activity. Using a type of inducible reporter, measures of mRNA for gain or loss-of-signal activity can be used to understand the reporter gene at the transcription factor-level as they relate to the gene AHR. Furthermore, this assay endpoint can be referred to as a primary readout, because this assay has produced multiple assay endpoints where this one serves a reporter gene function. To generalize the intended target to other relatable targets, this assay endpoint is annotated to the dna binding intended target family, where the subfamily is basic helix-loop-helix protein.
Human liver HepG2 cells are transiently transfected with multiple reporter transcription units (MRTUs) in 6-well plates using FuGene 6 reagent (Roche; 3 ml FuGene/1 mg DNA). The MRTU constructs are regulated by a cis-regulating element (promoter). […] A major difference between the CIS and TRANS system is that in CIS activities of endogenous TFs are measured, whereas the TRANS assay evaluates changes in activities of exogenous, chimeric NR-Gal4 proteins. […] At the end of 24 hour incubation, total RNA was isolated using TriZol reagent (Invitrogen). The isolated RNA is then reverse-transcribed using oligo(dT) primer and Mo-MLV reverse transcriptase (Invitrogen) with DNAse I (Ambion) treatment for 30 min. The one-tenth of the produced cDNA was amplified by PCR using Taq DNA polymerase (Invitrogen) and two reporter sequence-specific primers. The PCR products were fluorescently labeled by primer extension with 6-arboxyfluorescein (6-FAM) 5'-labeled reporter sequence-specific primer (2 min at 95 C, 20 s at 68 C and 10 min at 72 C) and these products were digested with 5U of HpaI (New England Biolabs) for 2h at 37 C. […] The raw capillary electrophoresis data was processed using Attagraph software (Attagene).

SMILES | outcome | AC50
O=C(O)C(F)(F)C(F)(F)C(F)(F)C(F)(F)C(F)(F)C(F)(F)C(F)(F)C(F)(F)C(F)(F)C(F)(F)C(F)(F)C(F)(F)F | inactive | 
C=CC(F)(F)C(F)(F)C(F)(F)C(F)(F)C(F)(F)C(F)(F)C(F)(F)C(F)(F)F | inactive | 
O=C(O)C(F)(F)C(F)(F)C(F)(F)F | inactive | 
CC(CCl)OP(=O)(OC(C)CCl)OC(C)CCl (stereo not given) | inactive | 
CCCCCCOC(=O)c1ccccc1 |  | 50.4 µM (active)
CCCCCC=O | inactive | 
O[Si](c1ccccc1)(c1ccccc1)c1ccccc1 | inactive | 
[Co] | inactive | 
FC(F)(F)C(F)(F)C(F)(F)C(F)(F)C(F)(F)C(F)(F)C(F)(F)C(F)(F)F | inactive | 
FC(F)(F)C(F)(F)C(F)(F)C(F)(F)C(F)(F)C(F)(F)CC1CO1 (stereo not given) | inactive | 
CCCCCCC(C)OC(=O)CCCCC(=O)OC(C)CCCCCC (stereo not given) | inactive | 
FC(F)(F)C(F)(F)C(F)(F)N(C(F)(F)C(F)(F)C(F)(F)F)C(F)(F)C(F)(F)C(F)(F)F | inactive | 
CNC(=S)NC | inactive | 
Nc1cc(Cl)c(N)c(Cl)c1 |  | 6.21 µM (active)
CO[Si](OC)(c1ccccc1)c1ccccc1 | inactive | 
Nc1ccc(S(=O)(=O)Nc2nccs2)cc1 | inactive | 
O=C(O)C(F)(OC(F)(F)C(F)(OC(F)(F)C(F)(OC(F)(F)C(F)(F)C(F)(F)F)C(F)(F)F)C(F)(F)F)C(F)(F)F (stereo not given) | inactive | 
O=C(Cl)C(F)(F)C(F)(F)C(F)(F)C(F)(F)C(F)(F)C(F)(F)C(F)(F)C(F)(F)F | inactive | 
OCC(F)(F)C(F)(F)C(F)(F)C(F)(F)C(F)(F)C(F)(F)F | inactive | 
O=C(O)C(F)(F)C(F)(F)C(F)(F)C(F)(F)C(F)(F)C(F)(F)C(F)(F)C(F)(F)Cl | inactive | 

SMILES | outcome | AC50
CCCCCCCOC(=O)c1ccccc1C(=O)OCCCCCCC | inactive | 
FC(F)(F)C(F)(F)C(F)(F)C(F)(F)C(F)(F)C(F)(F)C(F)(F)C(F)(F)CCS | inactive | 
CN(C)Cc1ccccc1O | inactive | 
FC(F)(F)C(F)(F)C(F)(F)C(F)(F)CCI | inactive | 43.5 µM (active)
CCCCNc1ccccc1 | inactive | 
CCCCOCCOCCOC(=O)CCCCC(=O)OCCOCCOCCCC | inactive | 
FC(F)(I)C(F)(F)C(F)(F)C(F)(F)I | inactive | 
CC/C=C\CCOC(=O)c1ccccc1 | inactive | 
CCO[Si](CCC(F)(F)C(F)(F)C(F)(F)C(F)(F)C(F)(F)C(F)(F)F)(OCC)OCC | inactive | 
O=S(=O)(OCC(F)F)C(F)(F)F | inactive | 
CCc1ccc(C(c2ccc(CC)cc2)C(Cl)Cl)cc1 | inactive | 
FC1CC(F)(F)C(F)(F)C1(F)F (stereo not given) | inactive | 
Cc1cccc(N(C)C)c1 | inactive | 
FC(F)(F)C(F)(F)C(F)(F)CI | inactive | 
FC(F)(F)C(F)(F)CNCC(F)(F)C(F)(F)F | inactive | 
CCCCCCS | inactive | 
CC(C)(C)c1ccc(OC2CCCCC2O)cc1 (stereo not given) | inactive | 
C=C(C)C(=O)OCC(F)(F)C(F)(F)C(F)(F)C(F)(F)C(F)(F)C(F)(F)C(F)(F)F | inactive | 
OCCCC(F)(F)C(F)(F)C(F)(F)C(F)(F)C(F)(F)C(F)(F)C(F)(F)F | inactive | 

From PubChem BioAssay (EPA / NIEHS)
